Results on 53 molecules are retold here after ChEMBL document CHEMBL4513216, “Probing the Open Global Health Chemical Diversity Library for Multistage-Active Starting Points for Next-Generation Antimalarials” (ACS Infect Dis, 2020).

The whole screen tested about 69,000 compounds, of which about 8,600 (12%) showed an effect of 50% or more. For the sample, strong results were picked, then their nearest neighbours and some compounds at random.

This experiment deals with Plasmodium berghei. Description: Screen against P. berghei liver stage (PbLuc), transformed with Luciferase, at 10uM. It counts as functional, HepG2. The settings on record: tested at 10 uM.
As to `CC(C)(C)n1ncc2c1CCCC2NCc1ccc2c(c1)CCO2` (stereo not drawn), the INHIBITION is recorded as 61%. With `Cc1cccc(CN2CCc3ncnc(N4CCCC4)c3CC2)n1`, the INHIBITION amounted to -27.4%. As for `CN(Cc1ccccc1CN1CCCC1)c1ncnc2[nH]ccc12`, the INHIBITION is on record as -42.1%. To `Cc1cc(NC(=O)CN2CCc3cnc(C(C)C)nc3C2)on1` belongs -0.113%; to `CC1CN(CC(=O)NC(=O)NCc2cccs2)CCN1CC(F)(F)F` (stereo not drawn), 3.03%; to `Cc1nn(C)c(N(C)C)c1CNCc1cccc(Cl)c1`, 68.1%. Turning to `COCCN1C(=O)[C@@H]2CC[C@H]1CN(c1nccc(C3CCCC3)n1)C2`, the INHIBITION was determined as -47.9%. As for `Cc1cc(C)cc(N2CC(c3nnc(N)s3)CC2=O)c1` (stereo not drawn), the INHIBITION amounted to -11.4%. Consider `O=C(c1ccncc1)N1CCCn2c(CN3CCCC3)nnc2C1`, for which the INHIBITION is listed as 35.7%.

Regarding `O=C(CCn1c(C(F)(F)F)cc2cccnc21)N1CCCC1`, the INHIBITION is given as 12.3%.

In the case of `N#Cc1nccnc1NC1CCN(c2ccccc2OC(F)F)C1` (stereo not drawn), the INHIBITION is recorded as 36.5%. As to `CCS(=O)(=O)c1ccc(N2CCC(NC(C)=O)CC2)cc1`, the INHIBITION turned out to be 19.7%.

As for `O=C(c1ccsc1)N1CCc2c(COCC3CC3)cncc2C1`, the INHIBITION is on record as 39.8%. Consider `Cc1noc(C)c1Cc1nc(C2CC2)no1`, for which the INHIBITION amounted to 14.6%. Turning to `CNCc1ccc([C@@H]2CN(C)C[C@H]2C(N)=O)cc1`, the INHIBITION is on record as 49.5%. As to `CCCc1cc(N2CCC(NC3CCC(O)CC3)CC2)nc(C)n1` (stereo not drawn), the INHIBITION came out at 2.15%. For `CCc1ccsc1C(=O)N1CCS(=O)(=O)CC1`, the INHIBITION worked out at 53.7%. Turning to `COCCN1C(=O)CC(c2cccnc2)C12CCN(C(=O)C1CC1)CC2` (stereo not drawn), the INHIBITION is recorded as 24%. Regarding `NC(=O)N1CCC2(CCN(Cc3cccc(F)c3)CC2)CC1`, the INHIBITION worked out at -13.2%.

As for `O=C(NCCN1CCC(c2cccs2)CC1)c1ccccc1C(F)(F)F`, the INHIBITION is listed as 40.9%. Take `CCc1noc(CS(=O)(=O)Cc2ccccc2C)n1`: the INHIBITION worked out at 61.3%.

Regarding `COCCOc1cccc(CNCc2ccc(-n3cncn3)nc2)c1`, the INHIBITION is -9.8%. With `O=C(CCCN1CCCCC1)N1CCC(c2nnc[nH]2)CC1`, the INHIBITION is -7.53%. As for `COCCN1CCC(c2cncc(-c3cccc(Cl)c3)n2)CC1`, the INHIBITION came to -5.71%. Regarding `CCOCc1ccc(NC(=O)N2CCCC2c2nncn2C)cc1` (stereo not drawn), the INHIBITION came to 43.7%. Next, `CCN1CCOCC12CCN(C(=O)Cc1cccs1)CC2`: 23.3%; `CNc1nc(N2CCC3(CCCNC3=O)C2)nc2c1CCC2` (stereo not drawn): -7.17%. Take `COc1ccc(S(=O)(=O)N2CCOC(C)(C(N)=O)C2)cc1` (stereo not drawn): the INHIBITION was -2.605%.

`CCS(=O)(=O)N1CC[C@@H]2[C@H]1CCC(=O)N2CCOC`: the INHIBITION is listed as 24.9%. For the molecule `CC(C(=O)Nc1ccc(C#N)cc1)N1CCc2ccccc21` (stereo not drawn), the INHIBITION was -45.2%. To `CC(C)(C)CN[C@@H]1CO[C@H](CNC(=O)Nc2ccccc2)[C@H]1O` belongs 41.1%. For `Cc1cc(CN2CCc3nc(-c4ccncc4)nc(O)c3CC2)c(C)s1`, the INHIBITION amounted to 83.3%. On to `CC(C)c1nccn1-c1cccc(C2CCCN2S(=O)(=O)N(C)C)n1` (stereo not drawn), for which the INHIBITION is given as 21.9%.

Regarding `COc1nc(C)ccc1CNC(=O)NC(c1ncc(C)s1)C1CC1` (stereo not drawn), the INHIBITION is recorded as -21.1%.

For `Cc1ncc(-c2ccnc(N3CCCCCC3)n2)c(-c2cccnc2)n1`, the INHIBITION turned out to be 12.7%. Turning to `CN(C)c1ncccc1CNC(=O)N1CCCC1CN1CCCC1` (stereo not drawn), the INHIBITION came to 57.8%. As for `COc1cccc(C2CN(CCc3ccncc3)CCO2)c1` (stereo not drawn), the INHIBITION was 10.5%.

As to `CC(C)=CCCC(C)CN1CCC(n2cc(C(C)(C)O)nn2)CC1` (stereo not drawn), the INHIBITION turned out to be -94.3%. Turning to `CN(CCC(O)c1ccccc1)Cc1nc(-c2ccccc2)no1` (stereo not drawn), the INHIBITION came to 62.9%. Next, `Cc1cccc(-c2noc(CN3CCCCC3Cn3cncn3)n2)c1` (stereo not drawn): 9.14%; `CSCc1cccc(S(=O)(=O)N2CCCCCC2)c1`: 2.69%; `CC(CC(=O)NCCNS(C)(=O)=O)C1CCCCC1` (stereo not drawn): 44.5%. `CCC(=O)Nc1ccc2c(ccn2CC(=O)N(CC)CC)c1`: the INHIBITION was determined as 8.4%. Take `OC1COCCN(Cc2cc(-c3ccccc3OC(F)(F)F)no2)C1` (stereo not drawn): the INHIBITION is -26.1%. On to `CN1CC2(CNCCN(C(=O)Nc3ccccc3)C2)CC1=O` (stereo not drawn), for which the INHIBITION was found to be -36.8%.

As for `Cc1ccc(CN(C)C(=O)c2scnc2C)cc1`, the INHIBITION is -11.19%. For `CCOCc1cnc2n1CCN(C(=O)Cc1cccs1)C2C` (stereo not drawn), the INHIBITION came out at 34.6%.

`CC(C)Cc1ccc(S(=O)(=O)Nc2ccc(=O)n(C)c2)cc1`: the INHIBITION turned out to be 88.5%. On to `O=C(c1ccoc1)N1CCCC1C1CCN(Cc2ccccc2)CC1` (stereo not drawn), for which the INHIBITION turned out to be 51.1%. Take `Cc1ccc(C(=O)N2CC(c3cccnc3)C2)cc1N1CCNC1=O`: the INHIBITION was 56.7%. In the case of `CCC(c1nc(C(C)C)nn1-c1ccccn1)n1cccn1` (stereo not drawn), the INHIBITION turned out to be 38.8%. In the case of `CN(C)CCO[C@H]1CN(C(=O)c2ccc3c(c2)OCO3)[C@@H]2COC[C@H]12`, the INHIBITION amounted to -20.8%.

Consider `Fc1ccc(OCCCN2CCOC(Cn3cncn3)C2)cc1` (stereo not drawn), for which the INHIBITION is 19.4%.
